Assay results reported in ChEMBL document CHEMBL1961873, “Compounds: GSK PKIS; Assays: Nanosyn kinase panel” (2012).

What was measured:
[1] = target: Serine/threonine-protein kinase MARK2 (Homo sapiens) (UniProt Q7KZI7); conditions: at 1 µM
[2] = target: PAS domain-containing serine/threonine-protein kinase (Homo sapiens) (UniProt Q96RG2); conditions: at 0.1 µM
[3] = target: PAS domain-containing serine/threonine-protein kinase (Homo sapiens) (UniProt Q96RG2); conditions: at 1 µM
[4] = target: Phosphorylase b kinase gamma catalytic chain, skeletal muscle/heart isoform (Homo sapiens) (UniProt Q16816); conditions: at 0.1 µM
[5] = target: Phosphorylase b kinase gamma catalytic chain, skeletal muscle/heart isoform (Homo sapiens) (UniProt Q16816); conditions: at 1 µM
[6] = target: T1, Phosphorylase b kinase gamma catalytic chain, liver/testis isoform (Homo sapiens) (UniProt P15735); conditions: at 0.1 µM
T1 sequence (whole entry): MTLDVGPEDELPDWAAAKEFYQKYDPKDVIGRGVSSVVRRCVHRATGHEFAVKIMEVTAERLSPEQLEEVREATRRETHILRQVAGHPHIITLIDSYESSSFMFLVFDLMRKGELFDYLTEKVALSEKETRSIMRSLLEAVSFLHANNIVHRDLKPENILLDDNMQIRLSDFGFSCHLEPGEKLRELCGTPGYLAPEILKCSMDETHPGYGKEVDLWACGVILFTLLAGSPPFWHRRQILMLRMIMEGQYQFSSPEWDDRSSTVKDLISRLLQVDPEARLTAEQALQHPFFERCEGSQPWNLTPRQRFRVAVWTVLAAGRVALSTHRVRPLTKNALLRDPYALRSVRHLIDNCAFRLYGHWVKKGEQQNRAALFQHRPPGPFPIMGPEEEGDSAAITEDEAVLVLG

[7] = target: T1, Phosphorylase b kinase gamma catalytic chain, liver/testis isoform (Homo sapiens); conditions: at 1 µM
[8] = target: Serine/threonine-protein kinase pim-1 (Homo sapiens) (UniProt P11309); conditions: at 0.1 µM
[9] = target: Serine/threonine-protein kinase pim-1 (Homo sapiens) (UniProt P11309); conditions: at 1 µM
[10] = target: Serine/threonine-protein kinase pim-2 (Homo sapiens) (UniProt Q9P1W9); conditions: at 0.1 µM
[11] = target: Serine/threonine-protein kinase pim-2 (Homo sapiens) (UniProt Q9P1W9); conditions: at 1 µM
[12] = target: Serine/threonine-protein kinase pim-3 (Homo sapiens) (UniProt Q86V86); conditions: at 0.1 µM
[13] = target: Serine/threonine-protein kinase pim-3 (Homo sapiens) (UniProt Q86V86); conditions: at 1 µM
[14] = target: T2, MAP kinase-activated protein kinase 5 (Homo sapiens) (UniProt Q8IW41); conditions: at 0.1 µM
T2 sequence (whole entry): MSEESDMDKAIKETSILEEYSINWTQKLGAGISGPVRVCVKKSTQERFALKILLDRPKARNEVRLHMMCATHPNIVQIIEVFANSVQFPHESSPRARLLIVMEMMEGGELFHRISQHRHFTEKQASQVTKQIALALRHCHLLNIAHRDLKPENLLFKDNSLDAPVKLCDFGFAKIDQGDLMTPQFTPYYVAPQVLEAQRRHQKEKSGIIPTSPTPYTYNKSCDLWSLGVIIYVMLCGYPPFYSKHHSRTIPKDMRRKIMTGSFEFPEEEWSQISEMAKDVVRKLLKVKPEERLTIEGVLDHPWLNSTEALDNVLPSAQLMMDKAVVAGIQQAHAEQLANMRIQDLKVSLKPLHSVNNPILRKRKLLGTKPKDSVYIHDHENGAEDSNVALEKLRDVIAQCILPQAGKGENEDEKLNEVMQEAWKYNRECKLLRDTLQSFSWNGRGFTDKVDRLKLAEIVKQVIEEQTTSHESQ

[15] = target: T2, MAP kinase-activated protein kinase 5 (Homo sapiens); conditions: at 1 µM
[16] = target: Serine/threonine-protein kinase SIK1 (Homo sapiens) (UniProt P57059); conditions: at 0.1 µM
[17] = target: Serine/threonine-protein kinase SIK1 (Homo sapiens) (UniProt P57059); conditions: at 1 µM
[18] = target: Serine/threonine-protein kinase SIK2 (Homo sapiens) (UniProt Q9H0K1); conditions: at 0.1 µM
[19] = target: Serine/threonine-protein kinase SIK2 (Homo sapiens) (UniProt Q9H0K1); conditions: at 1 µM
[20] = target: T3, Serine/threonine-protein kinase TBK1 (Homo sapiens) (UniProt Q9UHD2); conditions: at 0.1 µM;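 also: values are the mean TBK1 inhibition, taken from the GSK PKIS screening data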
T3 sequence (whole entry): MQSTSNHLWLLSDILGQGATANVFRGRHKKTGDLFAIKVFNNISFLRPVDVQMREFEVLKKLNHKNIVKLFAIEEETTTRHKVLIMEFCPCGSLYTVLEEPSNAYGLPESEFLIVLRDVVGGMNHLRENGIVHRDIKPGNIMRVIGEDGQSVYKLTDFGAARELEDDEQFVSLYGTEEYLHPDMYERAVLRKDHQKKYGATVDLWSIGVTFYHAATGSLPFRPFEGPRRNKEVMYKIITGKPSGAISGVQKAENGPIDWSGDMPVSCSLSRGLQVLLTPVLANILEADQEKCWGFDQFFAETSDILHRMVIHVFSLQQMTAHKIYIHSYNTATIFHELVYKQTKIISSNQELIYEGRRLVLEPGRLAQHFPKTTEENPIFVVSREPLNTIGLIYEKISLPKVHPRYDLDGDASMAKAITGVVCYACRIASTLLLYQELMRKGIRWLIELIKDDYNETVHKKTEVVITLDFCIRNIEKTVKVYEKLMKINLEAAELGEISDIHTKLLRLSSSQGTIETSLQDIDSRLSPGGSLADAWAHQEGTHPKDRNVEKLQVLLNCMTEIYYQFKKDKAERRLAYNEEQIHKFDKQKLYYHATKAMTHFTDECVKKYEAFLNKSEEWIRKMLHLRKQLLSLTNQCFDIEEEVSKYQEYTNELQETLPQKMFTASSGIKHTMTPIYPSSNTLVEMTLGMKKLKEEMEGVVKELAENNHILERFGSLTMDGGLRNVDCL

Sequence of Serine/threonine-protein kinase pim-1 (Homo sapiens) (P11309 whole entry, looked up): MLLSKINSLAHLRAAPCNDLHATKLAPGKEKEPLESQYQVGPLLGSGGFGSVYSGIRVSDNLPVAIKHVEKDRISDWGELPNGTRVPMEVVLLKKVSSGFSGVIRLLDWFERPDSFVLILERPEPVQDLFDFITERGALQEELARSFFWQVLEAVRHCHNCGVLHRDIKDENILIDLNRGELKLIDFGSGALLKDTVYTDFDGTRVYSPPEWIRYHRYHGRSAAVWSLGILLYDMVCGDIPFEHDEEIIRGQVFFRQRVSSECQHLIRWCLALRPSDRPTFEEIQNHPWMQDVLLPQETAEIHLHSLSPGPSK
Sequence of PAS domain-containing serine/threonine-protein kinase (Homo sapiens) (Q96RG2 whole entry, the tested form may be a part, canonical isoform): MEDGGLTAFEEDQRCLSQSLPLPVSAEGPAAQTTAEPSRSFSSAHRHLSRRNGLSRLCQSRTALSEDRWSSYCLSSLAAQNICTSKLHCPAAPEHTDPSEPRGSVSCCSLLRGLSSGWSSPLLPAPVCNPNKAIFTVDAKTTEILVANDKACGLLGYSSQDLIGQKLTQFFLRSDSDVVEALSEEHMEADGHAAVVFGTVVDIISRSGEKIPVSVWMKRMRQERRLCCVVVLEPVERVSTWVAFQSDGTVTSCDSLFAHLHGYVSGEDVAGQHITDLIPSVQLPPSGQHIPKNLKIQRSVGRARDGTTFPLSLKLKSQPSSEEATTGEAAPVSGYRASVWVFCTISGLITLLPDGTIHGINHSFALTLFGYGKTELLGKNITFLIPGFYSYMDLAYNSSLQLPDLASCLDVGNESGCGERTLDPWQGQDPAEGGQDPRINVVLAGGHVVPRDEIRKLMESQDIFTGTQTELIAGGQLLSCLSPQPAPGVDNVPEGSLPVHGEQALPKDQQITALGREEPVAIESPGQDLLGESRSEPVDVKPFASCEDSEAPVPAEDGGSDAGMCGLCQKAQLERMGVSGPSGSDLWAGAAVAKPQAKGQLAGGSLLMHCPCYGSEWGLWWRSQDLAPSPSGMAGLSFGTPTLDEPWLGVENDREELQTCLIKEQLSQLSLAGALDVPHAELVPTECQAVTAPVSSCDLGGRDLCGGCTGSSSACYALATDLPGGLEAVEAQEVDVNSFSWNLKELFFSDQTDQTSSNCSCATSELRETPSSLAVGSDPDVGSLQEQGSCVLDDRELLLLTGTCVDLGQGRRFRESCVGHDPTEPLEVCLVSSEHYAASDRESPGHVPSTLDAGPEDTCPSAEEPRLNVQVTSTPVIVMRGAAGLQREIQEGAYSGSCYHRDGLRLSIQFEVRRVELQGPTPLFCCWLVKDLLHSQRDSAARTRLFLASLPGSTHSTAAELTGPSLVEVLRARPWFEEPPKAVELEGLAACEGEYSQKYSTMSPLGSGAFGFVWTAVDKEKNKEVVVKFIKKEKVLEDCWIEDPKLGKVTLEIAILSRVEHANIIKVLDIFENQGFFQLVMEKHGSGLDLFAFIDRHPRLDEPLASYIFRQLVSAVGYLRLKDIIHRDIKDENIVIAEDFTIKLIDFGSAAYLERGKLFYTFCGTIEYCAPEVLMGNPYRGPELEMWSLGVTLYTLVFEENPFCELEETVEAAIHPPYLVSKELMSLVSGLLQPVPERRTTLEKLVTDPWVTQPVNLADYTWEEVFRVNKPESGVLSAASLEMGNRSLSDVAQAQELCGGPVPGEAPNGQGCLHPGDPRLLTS
Sequence of Serine/threonine-protein kinase pim-2 (Homo sapiens) (Q9P1W9 whole entry, looked up): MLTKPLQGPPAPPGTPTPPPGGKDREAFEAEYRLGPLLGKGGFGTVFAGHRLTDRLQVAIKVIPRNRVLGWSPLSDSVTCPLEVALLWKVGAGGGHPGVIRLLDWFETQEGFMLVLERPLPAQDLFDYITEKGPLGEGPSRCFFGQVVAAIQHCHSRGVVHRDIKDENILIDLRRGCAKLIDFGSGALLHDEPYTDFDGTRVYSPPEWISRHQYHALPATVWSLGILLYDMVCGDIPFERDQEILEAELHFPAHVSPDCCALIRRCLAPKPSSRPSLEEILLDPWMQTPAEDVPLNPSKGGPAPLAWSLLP
Sequence of Phosphorylase b kinase gamma catalytic chain, skeletal muscle/heart isoform (Homo sapiens) (Q16816 whole entry, looked up, canonical isoform): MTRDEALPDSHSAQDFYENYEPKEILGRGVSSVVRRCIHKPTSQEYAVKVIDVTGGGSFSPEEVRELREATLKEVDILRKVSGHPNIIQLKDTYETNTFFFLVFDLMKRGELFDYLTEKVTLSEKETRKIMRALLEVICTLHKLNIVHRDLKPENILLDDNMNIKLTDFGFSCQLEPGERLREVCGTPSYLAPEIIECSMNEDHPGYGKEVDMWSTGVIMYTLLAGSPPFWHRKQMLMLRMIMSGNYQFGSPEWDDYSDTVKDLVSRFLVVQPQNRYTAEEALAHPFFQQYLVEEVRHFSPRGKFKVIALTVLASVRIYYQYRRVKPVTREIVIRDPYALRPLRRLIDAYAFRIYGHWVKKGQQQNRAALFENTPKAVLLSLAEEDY
Sequence of Serine/threonine-protein kinase SIK1 (Homo sapiens) (P57059 whole entry): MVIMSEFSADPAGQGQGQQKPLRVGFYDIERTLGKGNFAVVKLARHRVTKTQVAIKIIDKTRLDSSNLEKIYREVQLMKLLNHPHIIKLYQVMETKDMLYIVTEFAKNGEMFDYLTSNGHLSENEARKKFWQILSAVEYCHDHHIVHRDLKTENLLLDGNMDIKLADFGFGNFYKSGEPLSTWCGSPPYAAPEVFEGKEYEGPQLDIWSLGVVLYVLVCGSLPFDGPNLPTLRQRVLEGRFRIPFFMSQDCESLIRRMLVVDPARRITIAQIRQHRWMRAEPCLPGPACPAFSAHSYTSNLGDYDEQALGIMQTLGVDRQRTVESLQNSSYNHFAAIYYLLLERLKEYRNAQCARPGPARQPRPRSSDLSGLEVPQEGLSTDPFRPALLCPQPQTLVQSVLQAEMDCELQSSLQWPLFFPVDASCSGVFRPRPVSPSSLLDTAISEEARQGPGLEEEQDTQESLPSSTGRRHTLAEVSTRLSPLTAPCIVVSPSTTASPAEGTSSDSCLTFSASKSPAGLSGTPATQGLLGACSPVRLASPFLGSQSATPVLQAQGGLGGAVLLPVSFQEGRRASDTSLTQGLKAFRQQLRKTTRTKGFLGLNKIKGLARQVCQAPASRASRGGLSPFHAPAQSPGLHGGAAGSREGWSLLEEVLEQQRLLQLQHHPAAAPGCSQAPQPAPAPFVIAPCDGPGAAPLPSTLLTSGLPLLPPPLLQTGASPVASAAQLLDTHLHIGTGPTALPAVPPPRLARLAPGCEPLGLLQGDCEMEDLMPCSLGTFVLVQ
Sequence of Serine/threonine-protein kinase SIK2 (Homo sapiens) (Q9H0K1 whole entry, looked up): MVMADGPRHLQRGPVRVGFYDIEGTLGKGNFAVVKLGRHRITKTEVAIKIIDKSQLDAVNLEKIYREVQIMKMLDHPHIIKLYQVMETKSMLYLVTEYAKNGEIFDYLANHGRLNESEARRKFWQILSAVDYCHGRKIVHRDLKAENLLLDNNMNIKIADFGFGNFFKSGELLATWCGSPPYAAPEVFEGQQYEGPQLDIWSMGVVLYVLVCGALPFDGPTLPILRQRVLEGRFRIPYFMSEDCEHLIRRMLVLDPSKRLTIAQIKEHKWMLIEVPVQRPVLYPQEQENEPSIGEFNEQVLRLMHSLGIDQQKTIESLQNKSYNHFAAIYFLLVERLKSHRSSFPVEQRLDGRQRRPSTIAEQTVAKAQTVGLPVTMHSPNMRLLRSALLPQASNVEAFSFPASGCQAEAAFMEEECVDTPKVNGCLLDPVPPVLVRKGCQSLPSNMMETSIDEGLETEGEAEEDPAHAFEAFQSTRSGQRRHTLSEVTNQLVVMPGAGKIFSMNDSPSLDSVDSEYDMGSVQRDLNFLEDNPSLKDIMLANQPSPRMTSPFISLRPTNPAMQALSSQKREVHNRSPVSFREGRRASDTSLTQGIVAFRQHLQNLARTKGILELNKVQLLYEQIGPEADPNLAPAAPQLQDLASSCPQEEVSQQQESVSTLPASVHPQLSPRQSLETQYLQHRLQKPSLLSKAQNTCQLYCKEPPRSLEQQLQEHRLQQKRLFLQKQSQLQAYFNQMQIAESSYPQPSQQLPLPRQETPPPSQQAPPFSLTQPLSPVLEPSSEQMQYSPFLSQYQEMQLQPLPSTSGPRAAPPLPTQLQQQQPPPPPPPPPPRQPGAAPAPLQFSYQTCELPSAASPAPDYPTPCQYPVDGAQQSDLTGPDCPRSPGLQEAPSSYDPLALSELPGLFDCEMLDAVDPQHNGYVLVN

SMILES | inhibition [1] | inhibition [2] | inhibition [3] | inhibition [4] | inhibition [5] | inhibition [6] | inhibition [7] | inhibition [8] | inhibition [9] | inhibition [10] | inhibition [11] | inhibition [12] | inhibition [13] | inhibition [14] | inhibition [15] | inhibition [16] | inhibition [17] | inhibition [18] | inhibition [19] | inhibition [20]
Fc1ccc(-c2ncn(CCCN3CCOCC3)c2-c2ccncc2)cc1 | 2.44% | 0.57% | 0.36% | 1.86% | 2.09% | -0.42% | -2.63% | -0.06% | -0.27% | 0.24% | 0.84% | -1.36% | -2.93% | -0.65% | -1.42% | -2.01% | 3.56% | -2.31% | 2.48% | 1.21%
COc1ccc(C2=C(N3CCc4ccccc43)C(=O)NC2=O)cc1 | 1.74% | 0.07% | -0.29% | 3.26% | 6.35% | 7.25% | 4.69% | 0.52% | 4.09% | 0.18% | 0.67% | -0.2% | 0.86% | 1.93% | 2.12% | 8.63% | 8.47% | 6.36% | 11.3% | 0.88%
NCc1ccc(-n2c(-c3nonc3N)nc3cnccc32)cc1 | 23.4% | 0% | 2.53% | 7.71% | 16% | 6.79% | 4.79% | 34.4% | 82.8% | 8.18% | 45.2% | 16.4% | 68.5% | 1.5% | 1.55% | 5.74% | 11.6% | 5.87% | 15.8% | 4.35%
NC(=O)c1ccc(Oc2nccc(-c3c(-c4ccc(F)cc4)ncn3C3CCNCC3)n2)cc1 | 4.02% | -1.25% | -0.29% | 3.06% | 5.58% | 5.89% | 5.72% | 0.9% | 1.7% | -0.5% | -0.49% | 0.26% | 1.82% | 3.51% | 2.54% | 4.73% | 11.3% | 7.22% | 3.63% | 3.9%
COC(=O)Nc1nc2ccc(Sc3ccc(NC(=O)Nc4cc(C(F)(F)F)ccc4F)cc3)cc2[nH]1 | -0.67% | 1.15% | 2% | 8.5% | -0.17% | 1.59% | 0.05% | 33.7% | -0.09% | -0.3% | -0.09% | 1.76% | 2.48% | 0.03% | -0.97% | 3.94% | 0.98% | 4.86% | 0.47% | -0.64%
Cc1ccc(NC(=O)c2ccoc2)cc1-c1ccc(C(=O)NCC2CC2)cc1 | -0.97% | 1.03% | 0.47% | 3.88% | 1.73% | 3.37% | 3.24% | 0.53% | 0.47% | -0.3% | 0.6% | 0.71% | -0.9% | 0.96% | 0.83% | 2.51% | 0.11% | 5.39% | 5.33% | 0.28%
COc1cc(N2CCN(C(C)C)CC2)ccc1Nc1nc(Nc2ccc(F)cc2C(=O)NC[C@@H](O)CO)c2cc[nH]c2n1 | 1.35% | -0.25% | 0.96% | 21% | 62% | 6.76% | 21.1% | -0.41% | 1.79% | -3.35% | -3.2% | 1.39% | 5.28% | 2.43% | 4.77% | 1.88% | 9.27% | 4.52% | 9.21% | 1.74%
Fc1ccc(-c2ncn(C3CCNCC3)c2-c2ccnc(Oc3ccc4c(c3)OCO4)n2)cc1 | 2.68% | 0.16% | 1.32% | 6.43% | 6.48% | 7.66% | 5.8% | 0.83% | 2.07% | -0.04% | 0.71% | 0.14% | 1.3% | 2.12% | 2.05% | 5.99% | 6.9% | 2.25% | 18.5% | 2.29%
COc1ccc(-c2ccc3c(NC(=O)C4CC4)n[nH]c3n2)cc1 | -0.61% | 0.2% | 2.17% | 5.12% | 7.79% | 0.93% | 5.44% | -0.29% | -0.78% | -0.37% | 0.38% | 0.42% | 0.61% | 1.05% | 2.54% | -0.67% | 4.73% | 2.86% | 6.15% | 2.33%
CS(=O)(=O)CCNCc1ccc(-c2ccc3ncnc(Nc4ccc(OCc5ccccc5)c(Br)c4)c3c2)o1 | -0.56% | -0.29% | 0.16% | 7% | 3.21% | 5.03% | 4.55% | -0.99% | -0.09% | -3.07% | -3.1% | -0.66% | -0.32% | 1.32% | 2.06% | 2.19% | 8.17% | 4.6% | 4.18% | 1.02%
CCN(CC)Cc1ccc(Nc2nccc(-c3cnn4ncccc34)n2)cc1 | 16.2% | -0.55% | -0.46% | 6.04% | 28.2% | 5.93% | 15.3% | 2.49% | 23% | -3.66% | -0.59% | 6.38% | 37.2% | 1.44% | 2.13% | 2.61% | 24.1% | 10.8% | 47.2% | 5.04%
Fc1ccc(-c2ncn(C3CCNCC3)c2-c2ccnc(Oc3ccc(Oc4ccccc4)cc3)n2)cc1 | 4.07% | -2.03% | -0.39% | 0.96% | -5.23% | 5.51% | 6.26% | 0.09% | 0.87% | -0.33% | -0.39% | -1.06% | 0.02% | 1.12% | 1.72% | 7.97% | 12.8% | 6.45% | 10.1% | 2.66%
COc1ccc2ncn(-c3cc(O[C@H](C)c4ccccc4Cl)c(C(N)=O)s3)c2c1 | 0.49% | -0.21% | 0.54% | 5.98% | 7.62% | 6% | 5% | -0.74% | 3.29% | -3.96% | -2.83% | 0.05% | 4.48% | 1.58% | 1.26% | 4.44% | 11.2% | 2.04% | 0.17% | 2.41%
Cc1ccc(C(=O)NC2CCC2)cc1-c1ccc(C(=O)NCC2CC2)cc1 | 0.79% | 0.3% | -1.21% | 2.32% | 2.85% | 3.61% | 2% | 0.78% | 1.55% | -0.51% | -0.13% | -0.5% | 0.14% | 0.63% | -0.21% | 6.34% | 3.12% | 1.33% | 0.45% | 1.61%
COc1ccc2cc(-c3c(-c4ccncc4)nc(-c4ccc(S(C)(=O)=O)cc4C)n3C)ccc2c1 | 1.75% | -0.05% | 2.36% | 5.34% | 5.99% | 5.31% | 5.26% | 2.41% | 2.08% | 0.92% | 4.18% | 4.87% | 3.73% | 1.38% | 2.64% | 5.28% | 9.27% | 3.7% | 10.8% | 2.5%
